{"source": "PubChem BioAssay AID488908", "about": "(National Center for Advancing Translational Sciences (NCATS), 2010)", "note": "Results filed as inconclusive are left out. Unmarked numbers belong to inactive results. Calls of active or inactive are those of the source. Calls follow the shape of the dose curve; as a rule, active = well fitted inhibition curve with a large enough effect; inconclusive = small, poorly fitted or top-dose-only effect; inactive = flat fitted curve, though single readings scatter.", "data": [{"test": "Secondary Assay for lipid storage modulators: Cytotoxcity for probe SAR", "settings": "Drosophila S3 cells viability, CellTiter-Glo luminescence, 24 h, with oleic acid added (1 µL, 400 µM); series mostly up to 46.1 µM; activity change, negative = cytotoxicity: at the top concentration", "excerpt": "NIH Molecular Libraries Probe Production Centers Network [MLPCN] NIH Chemical Genomics Center [NCGC] MLPCN Grant: 1 R03 MH085686-01 Assay Submitter (PI): Beller, Mathias; Max-Planck-Institut fur Biophysikalische Chemie, Germany. NCGC Assay Overview: Storing lipids as a reservoir for energy or the anabolism of elementary metabolites is a common feature of probably all cells and is conserved from bacteria to humans. The universal cellular lipid storage organelle is the so-called lipid storage droplet (LD). Although ubiquitous, LDs share a simple structure composed of a hydrophobic core that harbors the storage lipids, which is shielded by a droplet-specific phospholipid monolayer to which proteins are attached. The current model of LD biogenesis involves an incorporation of the lipid core into the membrane leaflets of the endoplasmic reticulum (ER) followed by a subsequent budding-like maturation of a LD, which ultimately pinches off. Once released, LD volume can increase by localized lipogenesis or fusion of existing droplet. Storage lipids are re-mobilized enzymatically by lipase activity. Lipase regulation in the adipocyte is heavily studied and involves multiple components including catecholamine signaling, the LD-associated proteins Perilipin and comparative gene identification (CGI-58) and at least two lipases named hormone sensitive lipase (HSL) and adipocyte triglyceride lipase (ATGL). LD regulation outside of the adipocyte is poorly understood and only few components are known. However, there is an urgent need to learn more about ectopic fat depots as mislocalized storage of lipids, for example in the liver or muscle, is an eminent health problem associated with insulin resistance or the metabolic syndrome. We developed a laser-scanning cytometer assay to enable 1,536-well screening and combined the results of the small molecules screen with an RNAi database based on lipid storage. The compound was tested here for cytotoxcity using CellTiter-Glo.\nAssay Protocol Summary: Cytotoxcity assay was performed with embryonic Drosophila S3 cells (Bloomington Drosophila Genomics Resource Center [DGRC]). We dispensed 4 uL of cells at 1.25 x 10^6 cells/mL into Greiner solid white 1,536-well plates with a bottle-valve solenoid-based dispenser (Aurora) to obtain 5,000 cells/well. A total of 23 nL of compound solution of different concentrations were transferred to the assay plates using a Kalypsys pin tool equipped with a 1,536-pin array containing 10-nL slotted pins (FP1S10, 0.457-mm diameter, 50.8 mm long; V&P Scientific). One microliter of oleic acid (400 uM) was added, and the plate was lidded with stainless steel rubber gasket lined lids containing pinholes. After 24 hrs of incubation at 24 degrees Celsius and 95% humidity, 4 uL of CellTiter-Glo (Promega) was added to the wells. Luminescence was detected on the Perkin Elmer ViewLux.", "values": [{"smiles": "COc1ccc(Cl)cc1NC(=S)N1CCN(c2ccccc2)CC1", "activity change, negative = cytotoxicity": "-3.23%"}, {"smiles": "CCOc1ccc(CCNC(=O)c2ccc(C3(C(F)(F)F)N=N3)cc2)cc1OCC", "activity change, negative = cytotoxicity": "-8.66%"}, {"smiles": "O=C(NC1CCCc2c1cnn2-c1cc(F)cc(F)c1)c1cccc2nccnc12", "note": "(stereo not given)", "activity change, negative = cytotoxicity": "-6.12% [at 30.7 µM]"}, {"smiles": "O=C(Nc1cccc2c1cnn2-c1ccc(F)cc1)c1ccccn1", "Potency": "888 nM (active)"}, {"smiles": "COc1ccc(-c2csc(NC(=O)CSc3nnc(Nc4ccccc4)s3)n2)cc1", "activity change, negative = cytotoxicity": "-28.8%"}, {"smiles": "O=C(c1cc2sccc2n1Cc1ccccc1)N(CCc1ccc(O)c(O)c1)Cc1ccccc1", "activity change, negative = cytotoxicity": "-27.4%"}, {"smiles": "O=C(NC1CCCc2c1cnn2-c1ccc(F)cc1F)c1ccncc1", "note": "(stereo not given)", "Potency": "1410 nM (active)"}, {"smiles": "CCOc1ccc(CCNC(=O)C2CCCCC2)cc1OCC", "activity change, negative = cytotoxicity": "-18.7%"}, {"smiles": "COc1ccccc1NC(=S)N1CCN(c2cc(Cl)ccc2C)CC1", "activity change, negative = cytotoxicity": "-8.23%"}, {"smiles": "CCOC(=O)C1CCN(C(C)C(=O)NC(=O)NC2CCCCC2)CC1", "note": "(stereo not given)", "activity change, negative = cytotoxicity": "-4.53%"}, {"smiles": "O=C(NC1CCCc2c1cnn2-c1ccc(F)cc1F)c1ccc(C(=O)c2ccccc2)cc1", "note": "(stereo not given)", "Potency": "11200 nM (active)"}, {"smiles": "COc1ccc(-c2cnc(SCC(=O)Nc3nc(C)cs3)n2Cc2ccco2)cc1", "activity change, negative = cytotoxicity": "-20.5% [at 30.7 µM]"}, {"smiles": "CCOc1ccc(CCNC(=O)c2ccccn2)cc1OCC", "activity change, negative = cytotoxicity": "-10.2%"}, {"smiles": "Cc1ccc(NC(=O)c2ccc(CN3CCN(C)CC3)cc2)cc1Nc1nc(-c2cccnc2)cs1", "activity change, negative = cytotoxicity": "-27.6%"}, {"smiles": "CCn1c(C(=O)NCCc2ccc(OC)c(OC)c2)cc2sc(Cl)cc21", "activity change, negative = cytotoxicity": "-2.07% [at 30.7 µM]"}, {"smiles": "CCc1sc(NC(=O)Cc2cccs2)nc1-c1ccccc1", "activity change, negative = cytotoxicity": "-14.1%"}, {"smiles": "O=C(Cc1cccs1)Nc1nc(-c2ccc(F)cc2)cs1", "activity change, negative = cytotoxicity": "-25.4%"}, {"smiles": "CN(C)CC(=O)NC1CCCc2c1cnn2-c1ccc(F)cc1F", "note": "(stereo not given)", "activity change, negative = cytotoxicity": "-8.45%"}, {"smiles": "CCOc1ccc(CCNC(=O)CN(C)C)cc1OCC", "activity change, negative = cytotoxicity": "1.74%"}, {"smiles": "CCOC(=O)C1CCN(C(=O)C2(NC(=O)Nc3ccccc3Cl)CC2)CC1", "activity change, negative = cytotoxicity": "-6.16%"}, {"smiles": "O=C(CSc1nnc(NCc2ccccc2)s1)Nc1nc(-c2ccc(F)c(F)c2)cs1", "activity change, negative = cytotoxicity": "-24.2%"}, {"smiles": "CCOC(=O)C1CCN(C(=O)C(C)(C)NC(=O)Nc2ccccc2Cl)CC1", "activity change, negative = cytotoxicity": "-7.62%"}, {"smiles": "CCOc1ccc(CCNC(=O)c2cccc(C(=O)c3ccccc3)c2)cc1OCC", "activity change, negative = cytotoxicity": "-21.3%"}, {"smiles": "CCOc1ccc(CCNC(=O)c2ccc(N3N=C(C)CC3=O)cc2)cc1OCC", "activity change, negative = cytotoxicity": "-8.66%"}, {"smiles": "COc1cc(NC(=S)N2CCN(c3ccccn3)CC2)c(OC)cc1Cl", "activity change, negative = cytotoxicity": "-8.95%"}, {"smiles": "CCOC(=O)C1CCN(C(=O)C2(NC(=O)Nc3ccccc3Cl)CCC2)CC1", "activity change, negative = cytotoxicity": "-4.57%"}, {"smiles": "COc1ccc(Cl)cc1NC(=S)N1CCN(c2ccccc2F)CC1", "activity change, negative = cytotoxicity": "-6.35%"}, {"smiles": "CCOC(=O)C1CCCN(C(=O)C2(NC(=O)Nc3ccc(F)cc3F)CCCCC2)C1", "note": "(stereo not given)", "activity change, negative = cytotoxicity": "-17.7%"}, {"smiles": "O=C(NC1CCCc2c1cnn2-c1ccc(F)cc1F)c1cnccn1", "note": "(stereo not given)", "Potency": "3970 nM (active)"}, {"smiles": "COc1ccc(CCNC(=O)c2cc3sccc3n2Cc2ccccc2)cc1OC", "activity change, negative = cytotoxicity": "-27.8%"}, {"smiles": "COc1nc(-c2ccc3c(c2)OCO3)n(-c2ccc(NC(=O)CSc3ccccc3)cc2)n1", "activity change, negative = cytotoxicity": "-7.25%"}, {"smiles": "O=C(CSc1nnc(NCc2ccccc2)s1)Nc1nc(-c2cccc(Br)c2)cs1", "activity change, negative = cytotoxicity": "-15.8%"}, {"smiles": "CCOc1ccc(CCNC(=O)c2cc3ccccc3n2C)cc1OCC", "activity change, negative = cytotoxicity": "-28.9%"}, {"smiles": "CCn1c(C(=O)NCCc2ccc(OC)c(OC)c2)cc2sccc21", "activity change, negative = cytotoxicity": "-23.9%"}, {"smiles": "Cc1csc(NC(=O)CSc2ncc(-c3ccccc3)n2Cc2ccco2)n1", "activity change, negative = cytotoxicity": "-14.8%"}, {"smiles": "COc1ccc(-c2csc(NC(=O)CSc3nnc(NC4CC4)s3)n2)cc1OC", "activity change, negative = cytotoxicity": "-10.9%"}, {"smiles": "COc1cc(Nc2ncc(F)c(Nc3ccc4c(n3)NC(=O)C(C)(C)O4)n2)cc(OC)c1OC", "activity change, negative = cytotoxicity": "-16.2%"}, {"smiles": "CCOC(=O)C1CCN(C(=O)C2(NC(=O)NCc3ccccc3)CCCCC2)CC1", "activity change, negative = cytotoxicity": "-15.6%"}, {"smiles": "Cc1cn(-c2cc(NC(=O)c3ccc(C)c(Nc4nccc(-c5cccnc5)n4)c3)cc(C(F)(F)F)c2)cn1", "activity change, negative = cytotoxicity": "-26%"}, {"smiles": "CCn1c(-c2ccc(C)cc2)cnc1SCC(=O)Nc1nc(C)cs1", "activity change, negative = cytotoxicity": "-26.7%"}]}]}
